Rows were chosen to be rich in hits. Some 2.3% of all compounds tested hit in one or more screens of this group.
Tau FP inhib = tau fibrillization inhibition (FP). K18 P301L tau heparin fibrillization, Alexa594 FP, 6 h. Potency, µM (doses to about 57.7 µM), inactives show top-dose activity, negative = inhibition, actives largely listed as inhibitors. AID 1468. P10636. actives 0.39% (n = 280,000); note: potency is the fitted concentration of half-maximal effect; nearly all actives have a fitted effect of over 55% in size
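Human tau K18 […] P301L fragment, 15 uM unlabeled plus 0.24 uM Alexa 594-labeled tau (final), with compound and 20 uM heparin in 100 mM sodium acetate pH 7; 6 hr at 37 C, then Alexa 594 FP read.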
Tau fluor cs = counter-screen for tau fibril formation inhibitors; Potency, µM (highest dose often 57.7 µM), for the others: at the highest dose activity change, negative = decrease; actives 0.93% (n = 280,000); AID 1463; tau K18 P301L Alexa594 fluorescence, heparin fibrillization; note: potency is the fitted concentration of half-maximal effect; nearly all actives have a fitted effect of over 55% in size
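Human K18 P301L tau (15 uM unlabeled plus 0.24 uM Alexa 594-labeled, final) in 100 mM sodium acetate pH 7 was mixed with compound and 20 uM heparin and incubated 6 hr at 37 C.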
Tau fibril ThT = inhibitors of human tau fibril formation, thioflavin T binding. P10636. recombinant tau K18 P301L (four-repeat tau fragment), heparin-induced fibrillization, ThT fluorescence. Potency, µM (titrated, usually from 57.4 µM), without a hit: top-dose activity, negative = inhibition, hits mostly inhibitors. actives 2.1% (n = 270,000). AID 1460; note: potency is the fitted concentration of half-maximal effect; nearly all actives have a fitted effect of over 55% in size
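Heparin-induced fibrillization of the P301L-mutant K18 repeat-domain fragment of human tau was followed by ThT binding in quantitative high-throughput format.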
Coupling enz = counter-screen for Giardia aldolase inhibitors: coupling enzyme system; coupling enzyme system counterscreen, AmpLite Red fluorescence; actives 0.67% (n = 290,000); activity change, negative = inhibition, % at 58.2 µM, hits read low; in the data active = activity change below about -30%
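Counterscreen of the coupled detection system alone, without aldolase: glyceraldehyde-3-phosphate coupling enzymes plus AmpLite Red readout. Compounds at 57.5 uM final, 10 min RT preincubation, 20 min RT reaction, fluorescence 525/598 nm.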
USP1 inh = inhibitors of human USP1/UAF1 deubiquitinase; O94782; recombinant USP1/UAF1, Ub-Rhodamine cleavage fluorescence; Potency, µM (series often up to 57.1 µM), inactives show at the top dose activity change, negative = inhibition, most hits filed as inhibitors; actives 0.23% (n = 390,000); note: potency is the fitted concentration of half-maximal effect; nearly all actives have a fitted effect of over 60% in size
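1 nM enzyme complex + cpd, 15 min RT; start with Ub-Rho 150nM final; kinetic fluorescence ex 480/em 540, 6 reads q60 s. Buffer 50mM HEPES pH 7.8, 0.5mM EDTA, 0.1 mg/ml BSA, 1mM TCEP, 0.01% Tween-20.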
* hit, by the source's call; ? = inconclusive; . = not tested or not shown; + = active, no number; [ ] = another dose, or the depositor's remark. Unless noted, calls come from the whole dose curve; as a rule, active = well fitted curve in the direction sought with a large enough effect; inconclusive = small, poorly fitted or top-dose-only effect, or another doubt; inactive = no such curve, though single readings can be large; an effect the other way counts as inactive or inconclusive. % is set by controls: 0 for no effect and ±100 for the full control effect.

SMILES	Tau FP inhib	Tau fluor cs	Tau fibril ThT	Coupling enz	USP1 inh
Cc1ccc(CNc2ncccc2-c2nc(-c3ccc(Cl)cc3)no2)cc1	?	-1%	-3%	.	-22%
c1coc(-c2nc3ccccc3nc2-c2ccco2)c1	?	?	16µM*	-38*	-17%
CCOC(=O)C1=C(CS(=O)(=O)c2cccc(C(F)(F)F)c2)NC(=O)NC1c1cccc(OC)c1 (configuration not stated)	4%	-19%	-10%	.	-13%
O=C(N/N=C/c1ccc(-c2ccc(S(=O)(=O)Nc3ncccn3)cc2)o1)c1cc2ccccc2cc1O	?	?	14µM*	7	?
CC(c1ccccc1)n1ccnc1CO (configuration not stated)	.	.	.	.	-17%
Cc1cccc(N2CCN(c3ccc(NC(=O)/C=C(/C(=O)O)c4ccccc4)cc3)CC2)c1	?	?	8.9µM*	-5	-19%
Cc1cc(/C=N/Nc2nc(N)ncc2[N+](=O)[O-])c(C)n1-c1ccccc1F	6%	-24%	16µM*	2	.
CC(=O)c1c(C)[nH]c(C(=O)Nc2cccc(S(=O)(=O)N(C)c3ccccc3)c2)c1C	28µM*	14µM*[quencher]	-17%	0	-13%
Cn1cc(C(=O)NCc2ccccc2Cl)c(=O)c2cc(S(=O)(=O)N3CCCCCC3)ccc21	-1%	?	-10%	.	-7%
CCOc1ccc(CNc2ccc(N3CCCC3)cc2)cc1	?	?	7.1µM*	-13	-25%
Cc1ccc(C(=O)/C=C/c2cn(CN3CCN(C)CC3)c3ccccc23)cc1	-9%	14µM*[quencher]	?	-9	-25%
Cc1ccc(C=C2C(=O)c3ccccc3C2=O)o1	?	4%	8.9µM*	1	-3%
CCc1ccc2oc(-c3ccc(OC)cc3)cc(=Nc3c(C)n(C)n(-c4ccccc4)c3=O)c2c1	9%	-30%	11µM*	-1	-28%
NC1=CC(=O)c2cccc3cccc1c23	?	?	11µM*	-34*	.
Cc1[nH]c2c(ccc3ccccc32)c1C1C(CCN)C1(C)C (configuration not stated)	?	16µM*[quencher]	?	-2	-24%
COCCN(C(=O)CSc1nnc(-c2ccc(C(C)(C)C)cc2)n1N)c1c(N)n(CC(C)C)c(=O)[nH]c1=O	.	.	.	.	-19%
COc1cccc(C(=O)NCCNC(=O)c2cnccn2)c1	.	.	.	-2	3%
COc1ccc(Oc2ncc3nc(-c4ccc(F)cc4)c(=O)n(CCC#N)c3n2)cc1	.	.	.	-1	.
CCSC1=NC2(CCCCC2)Nc2sc3c(c21)CCCC3	?	?	28µM*	-3	-12%
COc1ccc(OC)c(S(=O)(=O)Nc2cccc3c(O)cccc23)c1	.	.	.	.	-29%
Cc1ccc(OC(C)C(=O)N2CCN(CCc3ccccn3)CC2)cc1C (configuration not stated)	6%	8%	7%	.	-6%
CCC(=O)NCCc1nc2cc(NC(=O)c3cccc(Br)c3)ccc2n1C	-9%	-1%	-9%	.	-13%
COc1ccc(Cl)cc1NC(=O)CCN1C(=O)c2ccccc2Sc2ncccc21	-3%	-9%	-1%	.	3%
CCCn1c2ccccc2c2cnn(CC(=O)NCCc3ccc(OC)cc3OC)c(=O)c21	-4%	-5%	0%	.	-20%
Cc1c(C(=O)NCCc2ccc(Cl)cc2)cccc1-n1cnc2cccnc21	-2%	-13%	4%	.	-10%
SMILES	Tau FP inhib	Tau fluor cs	Tau fibril ThT	Coupling enz	USP1 inh
C/C(=N/Nc1ccc(C(=O)O)cc1)c1ccc2c(c1)Nc1ccccc1S2	.	.	.	.	-5%
Cc1ccccc1Nc1nc(-c2sc(NC(=O)c3ccccc3)nc2C)cs1	4%	?	?	-3	.
C(=N\Nc1nc(N2CCCCC2)nc(N2CCCCC2)n1)/c1c[nH]c2ccccc12	5%	?	?	-15	-18%
Cc1ccc(N(CC(=O)Nc2cccc(Cl)c2)S(=O)(=O)c2cccs2)cc1	?	?	4%	.	-13%
Cc1ccc(N2C(=O)c3cccc4c(N5CCN(C)CC5)ccc(c34)C2=O)c2cccnc12	-6%	-9%	1%	3	28µM*
COc1ccccc1/C=C1\S/C(=N/NC(=O)c2cccc(Br)c2)NC1=O	1%	?	13µM*	4	-12%
COc1ccc(Br)c(OC)c1C(=O)NC(=O)Nc1nc(C)cc(C)n1	-5%	-5%	-6%	-31*	-22%
O=C(Nc1nc(-c2cc3ccccc3oc2=O)cs1)c1ccco1	-14%	-12%	1%	1	-18%
CC(=O)c1ccc(N=Nc2ccc(N(C)C)cc2)cc1	-7%	-26%	1µM*	1	-10%
Cc1nc2c3ccccc3nc(NNC(=O)CCC(=O)N3CCN(c4cccc(Cl)c4)CC3)n2n1	5%	-17%	?	.	7%
CC(=O)C1=C(O)C(=O)N(CCC(=O)O)C1c1ccccc1[N+](=O)[O-] (configuration not stated)	4%	-2%	-1%	1	-20%
Cc1c(OCC(=O)NCCCN2CCOCC2)ccc2c1oc(=O)c1ccccc12	.	.	.	.	-13%
COC(=O)CC1c2ccccc2C(Cc2ccc(OC)cc2)C(C)N1C(=O)OC (configuration not stated)	2%[11.6 µM]	8%[11.6 µM]	13%[11.5 µM]	0	.
CNC(=S)N=Nc1c(O)[nH]c2ccccc12	-15%	-18%	?	-3	-4%
CC1(C)C2([N+](=O)[O-])CN3CC1([N+](=O)[O-])CN(C2)C3C(O)C(O)C(O)CO (configuration not stated)	1%	6%	.	3	-2%
CCN(CCO)c1nc(SC)nc2c1sc1nc(-c3ccco3)c3c(c12)CCC3	?	?	25µM*	2	-11%
COC(=O)c1ccc(OC(=O)CS(=O)c2ccccc2[N+](=O)[O-])cc1 (configuration not stated)	-17%	?	?	0	-1%
CCOC(=O)c1c(OCC)[nH]c2c1cc(O)c1ccccc12	11%	?	14µM*	-49*	?
N#CCCN/N=C(/Cc1nc2ccccc2[nH]1)c1cccc(Cl)c1	8%	?	?	-5	-10%
O=C(Nc1ccc(C(=O)O)cc1)/C(=C\C=C\c1ccccc1)NC(=O)c1ccc(Br)cc1	0%	-5%	-13%	4	+
Cc1cc(-c2ccc(S(=O)(=O)Nc3ccc(Cl)cc3C)cc2)on1	?	?	4%	.	5%
COc1ccc2c(CC(=O)Nc3ccccc3N3CCOCC3)coc2c1	10%	-22%	-15%	0	-8%
O=C(CSc1nnc(NC2CCCCC2)s1)Nc1ccc2c(c1)C(=O)c1ccccc1C2=O	?	8.9µM*[quencher]	?	-1	-8%
C=CCN1C=C2C(=O)C(C)(OC(=O)c3cccs3)C(=O)C=C2C=C1CCCC(=O)OC (configuration not stated)	?	0%[11.6 µM]	?	-7	?
CCCC1=NN2C(=N)/C(=C\c3ccc(SCc4ccco4)o3)C(=O)N=C2S1	-12%	-27%	10µM*	4	-18%
CCOC(=O)C1=C(CC)OC(N)=C(C#N)C1c1ccc(OC)cc1OC (configuration not stated)	8%	-9%	-6%	-1	-24%
Cc1cccc(N2C(=O)CS(=O)(=O)C23C(=O)N(Cc2c(F)cccc2Cl)c2ccccc23)c1 (configuration not stated)	-10%	-17%	-8%	.	-31%
CCCn1cc(S(=O)(=O)c2ccc(OC)cc2)c(=O)c2cc(F)c(N3CCCC(C)C3)cc21 (configuration not stated)	-6%	-17%	-14%	.	-21%

Compound activity as filed in PubChem.
